Consider seven compounds from PubChem BioAssay (Tox21).

Values joined by “and” are separate entries in the source; they are usually repeats but may differ in a detail not shown here. Identical values can stand only once. Inconclusive results are not listed. More than one record can exist for a structure, and the calls need not agree. Active and inactive are the calls of the source. Unless noted, the call rests on the fitted dose curve.

The nature of assay [1]: Nuclear factor erythroid 2-related factor 2/antioxidant responsive element (Nrf2/ARE) small molecule agonists: qHTS cell viability counter screen in human keratinocytes (AID 1919968; active means well fitted curve in the direction sought with a large enough effect in the repeat runs; an effect the other way counts as inactive or inconclusive; further: nearly all actives have a fitted effect of over 55% in size). In a few lines:
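Viability counter-screen: KeratinoSens reporter cells, DMSO-delivered compounds, 23 h at 37 C, CellTiter-Fluor fluorescence.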

Assay [2] in a line: Nuclear factor erythroid 2-related factor 2/antioxidant responsive element (Nrf2/ARE) small molecule agonists: luciferase reporter gene qHTS assay in human keratinocytes (AID 1919969). Further: nearly all actives have a fitted effect of over 35% in size. Further: potency means the concentration at half of the fitted maximal effect.
The target in assay [3] is Gonadotropin-releasing hormone receptor (Homo sapiens) (UniProt P30968). Nature of the assay: Human gonadotropin-releasing hormone receptor (GnRHR) small molecule agonists, calcium flux assay in GnRHR-HEK293 cells (AID 1920063). Further: nearly all actives have a fitted effect of over 35% in size. In outline:
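Tox21-format agonist screen using human GnRHR-expressing HEK293 cells and a fluorescent calcium dye; kinetic 3-min fluorescence reading after compound addition, 15-point concentration series run in triplicate.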
On the technique in general: Calcium flux is commonly read through the fluorescence of an indicator in the cells.

The target in assay [4] is KiSS-1 receptor (Homo sapiens) (UniProt Q969F8). Nature of the assay: Human kisspeptin (KISS1R) small molecule agonists, calcium flux assay in KISS1R-HEK293 cells (AID 1920064; active means well fitted curve in the direction sought with a large enough effect in the repeat runs; an effect the other way counts as inactive or inconclusive). In outline: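 Intracellular calcium mobilization in KISS1R-HEK293 cells was recorded by fluorescence (Ex/Em 480/540) for 3 min following compound addition to cells pre-loaded 1 h with calcium dye.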
KiSS-1 receptor (Homo sapiens), sequence (Q969F8 whole entry, looked up): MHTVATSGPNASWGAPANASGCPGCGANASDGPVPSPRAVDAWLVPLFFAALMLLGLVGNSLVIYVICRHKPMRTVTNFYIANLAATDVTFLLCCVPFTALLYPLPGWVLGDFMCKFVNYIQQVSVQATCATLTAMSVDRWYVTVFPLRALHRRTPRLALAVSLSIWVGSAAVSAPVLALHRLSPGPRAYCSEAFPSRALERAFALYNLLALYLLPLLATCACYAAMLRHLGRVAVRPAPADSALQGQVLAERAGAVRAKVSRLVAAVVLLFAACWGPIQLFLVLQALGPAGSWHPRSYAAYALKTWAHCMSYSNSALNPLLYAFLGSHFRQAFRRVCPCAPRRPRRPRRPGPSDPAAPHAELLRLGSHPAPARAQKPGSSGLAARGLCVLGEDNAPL

Assay [5] in a line: G protein-coupled receptor (GPCR) small molecule agonists, calcium flux assay: HEK293 wild type cell line counter screen (AID 1920065). In a few lines:
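In this agonist-mode screen, ATP is the positive control and DMSO the vehicle. Cells grow 18 h before a 1 h dye incubation at 37 C; signal is taken at Ex/Em 480/540 over 3 min.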

Assay [6] in a line: p53 small molecule agonists, cell-based qHTS assay with human liver microsomes (AID 1963577).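 Further: p53 response element beta-lactamase reporter cells with liver microsomes plus NADPH.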 In outline: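 p53RE-bla cells; 5 h settle, 37 C/5% CO2; cpd + HLM 0.5 mg/mL + NADPH 0.5 mg/mL (final); 16 h 37 C; LiveBLAzer 2 h RT dark; fluorescence readout.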
On the technique in general: qHTS replaces the single test concentration by a dilution series.

A short description of assay [7]: p53 small molecule agonists, cell-based qHTS assay with rat liver microsomes (AID 1963578). In outline: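 Rat liver microsome activation: microsomes 0.5 mg/mL, NADPH 0.5 mg/mL final; p53RE-bla cells, 16 h 37 C; LiveBLAzer readout, 2 h RT dark.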
The nature of assay [8]: p53 small molecule agonists, cell-based qHTS assay: qHTS cell viability counter screen (AID 1963581). Further: nearly all actives have a fitted effect of over 45% in size. In a few lines: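 Compounds are pinned onto HCT-116 p53RE-bla cells and left 16 h at 37 C. Following the reporter FRET read, ATP is quantified by CellTiter-Glo luminescence after 30 min at room temperature.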
A short description of assay [9]: p53 small molecule agonists, cell-based qHTS assay (AID 1963582; active means well fitted activation curve with a large enough effect in the signal ratio in the repeat runs, not every such curve was filed as active; the % refers to the signal ratio). In outline:
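Agonist activity was scored from beta-lactamase FRET fluorescence in p53RE-bla cells treated 16 h at 37 C with compounds in DMSO, substrate incubation being 2 h at room temperature.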

Assay [10] has as its target 5-hydroxytryptamine receptor 2A (Homo sapiens) (UniProt P28223). Nature of the assay: 5-hydroxytryptamine receptor 2A (HTR2A) small molecule antagonists, cell-based qHTS assay (AID 1963586). Further: nearly all actives have a fitted effect of over 45% in size. In a few lines:
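Antagonist-mode intracellular calcium assay: DOI (4 nM) added after 5 min compound pre-incubation at room temperature to dye-loaded HTR2A-CHO cells. Fluorescence followed for 3 min, sampled every second.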

Assay [11] shares this target. Nature of the assay: 5-hydroxytryptamine receptor 2A (HTR2A) small molecule agonists, cell-based qHTS assay (AID 1963587). Further: nearly all actives have a fitted effect of over 30% in size. In outline:
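HTR2A-CHO cells, plated 18 h at 37 C/5% CO2, dye-loaded 1 h at 37 C; compounds in DMSO added by pin tool (agonist mode). Intracellular calcium flux read as kinetic fluorescence on FDSS over 2 min at 1 s intervals.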

Assay [12] addresses Muscarinic acetylcholine receptor M1 (Homo sapiens) (UniProt P11229). Nature of the assay: Cholinergic receptor muscarinic 1 (CHRM1) small molecule antagonists, cell-based qHTS assay (AID 1963588). Further: nearly all actives have a fitted effect of over 40% in size. Further: potency means the concentration at half of the fitted maximal effect. In outline:
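CHRM1-CHO calcium-flux assay, antagonist mode. Cells were seeded 18 h, dye-loaded 1 h at 37 C and given compound for 5 min at RT, then acetylcholine was added at 50nM. FDSS fluorescence was read 3 min; 15 concentrations, three runs.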

For assay [13] the target is unchanged. Nature of the assay: Cholinergic receptor muscarinic 1 (CHRM1) small molecule agonists, cell-based qHTS assay (AID 1963589). Further: nearly all actives have a fitted effect of over 35% in size. In outline: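 Stable CHRM1-CHO cells (human receptor) were incubated 18 h, dye-loaded for 1 h at 37 C and exposed to test compounds for agonist activity, with calcium-dependent fluorescence followed kinetically.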
Assay [14] can be described thus: cAMP Responsive Elements (CRE) small molecule agonists, cell-based qHTS assay (AID 1963590). In outline: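 FRET-based beta-lactamase readout (LiveBLAzer B/G, 2 h RT) quantified CRE activation in HEK 293T CRE-bla cells after 3 h treatment with DMSO-dissolved compounds.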
A short description of assay [15]: cAMP Responsive Elements (CRE) small molecule antagonists, cell-based qHTS assay (AID 1963591; active means well fitted inhibition curve with a large enough effect in the signal ratio in the repeat runs, not every such curve was filed as active; the % refers to the signal ratio). In outline:
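qHTS in CRE-bla HEK 293T cells: compound in DMSO, then 0.25 uM NKH477 (final), 3 h at 37 °C/5% CO2; beta-lactamase FRET read-out after 2 h substrate incubation.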

The target of assay [16] is Beta-2 adrenergic receptor (Homo sapiens) (UniProt P07550). Nature of the assay: Adrenergic beta2 receptor (ADRB2) small molecule agonists, cell-based qHTS assay (AID 1963593).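 Further: CHO cells stably overexpressing human ADRB2.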 In outline:
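CHO cells stably over-expressing ADRB2 were plated overnight at 37C, then dosed with compounds plus a stimulation mix containing 100uM IBMX and 25uM Ro-20-1724 for 0.5hr at room temperature. cAMP was measured by HTRF competition, 1hr.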

Assay [17] concerns the target D(2) dopamine receptor (Homo sapiens) (UniProt P14416). Nature of the assay: Dopamine D2 receptor (DRD2) small molecule antagonists, cell-based qHTS assay (AID 1963595; active means well fitted inhibition curve with a large enough effect in the signal ratio in the repeat runs, with a control signal flat; the % refers to the signal ratio). In outline:
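Antagonist mode in DRD2-HEK293 cells: after compound addition with 0.1 mM Ro20-1724, cells received quinpirole (12 nM) and NKH477 (200 nM) for 30 min at room temperature; HTRF cAMP read after 1 h detection.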

Assay [18] concerns the target Beta-2 adrenergic receptor (Homo sapiens) (UniProt P07550). Nature of the assay: Adrenergic beta2 receptor (ADRB2) small molecule antagonists, cell-based qHTS assay (AID 1963592). Further: series mostly up to about 92 µM; nearly all actives have a fitted effect of over 50% in size. In a few lines:
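Cells (CHO, stable ADRB2 overexpression) incubated 18-20hr at 37C; compounds added from DMSO; agonist mix (1nM isoproterenol, 100uM IBMX, 25uM Ro-20-1724) added; 0.5hr RT; d2-cAMP and anti-cAMP-cryptate added; 1hr RT; 665/615 nm read.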

The target of assay [19] is D(2) dopamine receptor (Homo sapiens) (UniProt P14416). Nature of the assay: Dopamine D2 receptor (DRD2) small molecule agonists, cell-based qHTS assay (AID 1963594). Further: nearly all actives have a fitted effect of over 35% in size. In outline:
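HEK293 cells stably expressing DRD2 were cultured 24 h at 37 C, then given Ro20-1724 (0.1 mM final) and compounds for 10 min at room temperature. NKH477 (200nM) was then added for 30 min. cAMP was read by HTRF.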

Muscarinic acetylcholine receptor M1 (Homo sapiens), sequence (P11229 whole entry, looked up): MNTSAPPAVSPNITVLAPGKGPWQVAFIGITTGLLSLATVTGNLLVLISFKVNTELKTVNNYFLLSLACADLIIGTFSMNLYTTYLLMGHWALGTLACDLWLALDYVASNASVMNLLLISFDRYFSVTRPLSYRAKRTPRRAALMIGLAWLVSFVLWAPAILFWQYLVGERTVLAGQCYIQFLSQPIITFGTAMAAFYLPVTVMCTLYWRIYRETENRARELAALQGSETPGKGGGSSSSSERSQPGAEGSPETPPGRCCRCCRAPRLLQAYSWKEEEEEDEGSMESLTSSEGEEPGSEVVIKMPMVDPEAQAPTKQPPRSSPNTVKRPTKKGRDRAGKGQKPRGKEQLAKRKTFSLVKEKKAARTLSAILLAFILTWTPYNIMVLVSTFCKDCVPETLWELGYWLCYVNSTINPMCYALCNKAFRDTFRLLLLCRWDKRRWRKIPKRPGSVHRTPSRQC
Beta-2 adrenergic receptor (Homo sapiens), sequence (P07550 whole entry, looked up): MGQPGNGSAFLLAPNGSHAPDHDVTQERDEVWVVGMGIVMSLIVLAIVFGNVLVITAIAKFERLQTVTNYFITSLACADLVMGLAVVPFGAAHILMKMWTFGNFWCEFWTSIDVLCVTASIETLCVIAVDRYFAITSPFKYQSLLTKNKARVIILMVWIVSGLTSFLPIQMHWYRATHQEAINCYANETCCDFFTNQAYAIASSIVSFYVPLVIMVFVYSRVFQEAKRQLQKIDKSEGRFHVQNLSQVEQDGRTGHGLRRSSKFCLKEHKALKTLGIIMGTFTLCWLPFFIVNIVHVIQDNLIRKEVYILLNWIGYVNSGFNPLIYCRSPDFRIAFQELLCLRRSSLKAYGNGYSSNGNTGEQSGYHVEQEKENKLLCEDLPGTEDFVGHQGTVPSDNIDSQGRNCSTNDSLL
5-hydroxytryptamine receptor 2A (Homo sapiens), sequence (P28223 whole entry, looked up): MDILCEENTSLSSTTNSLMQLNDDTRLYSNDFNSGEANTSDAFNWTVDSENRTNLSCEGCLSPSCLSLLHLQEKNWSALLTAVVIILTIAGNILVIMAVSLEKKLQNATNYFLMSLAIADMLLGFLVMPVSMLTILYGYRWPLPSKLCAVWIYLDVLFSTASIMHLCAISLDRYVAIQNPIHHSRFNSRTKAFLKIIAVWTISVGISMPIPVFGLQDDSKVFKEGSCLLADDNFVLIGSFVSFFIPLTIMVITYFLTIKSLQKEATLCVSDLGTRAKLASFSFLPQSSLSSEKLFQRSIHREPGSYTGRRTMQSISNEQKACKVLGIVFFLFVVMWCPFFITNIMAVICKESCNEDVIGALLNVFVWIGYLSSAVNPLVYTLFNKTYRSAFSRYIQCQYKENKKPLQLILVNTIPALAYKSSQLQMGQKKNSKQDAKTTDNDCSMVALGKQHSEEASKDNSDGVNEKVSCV
Gonadotropin-releasing hormone receptor (Homo sapiens), sequence (P30968 whole entry, looked up): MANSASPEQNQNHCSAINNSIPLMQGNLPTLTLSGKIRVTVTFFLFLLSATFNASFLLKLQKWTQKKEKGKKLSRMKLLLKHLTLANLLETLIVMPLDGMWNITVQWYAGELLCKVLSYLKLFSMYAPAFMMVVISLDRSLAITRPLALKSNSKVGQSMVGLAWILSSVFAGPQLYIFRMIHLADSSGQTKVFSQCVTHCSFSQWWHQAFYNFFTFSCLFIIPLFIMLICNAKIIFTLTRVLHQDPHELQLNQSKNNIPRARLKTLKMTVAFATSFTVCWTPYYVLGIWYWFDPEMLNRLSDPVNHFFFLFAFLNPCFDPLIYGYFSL
D(2) dopamine receptor (Homo sapiens), sequence (P14416 whole entry, looked up): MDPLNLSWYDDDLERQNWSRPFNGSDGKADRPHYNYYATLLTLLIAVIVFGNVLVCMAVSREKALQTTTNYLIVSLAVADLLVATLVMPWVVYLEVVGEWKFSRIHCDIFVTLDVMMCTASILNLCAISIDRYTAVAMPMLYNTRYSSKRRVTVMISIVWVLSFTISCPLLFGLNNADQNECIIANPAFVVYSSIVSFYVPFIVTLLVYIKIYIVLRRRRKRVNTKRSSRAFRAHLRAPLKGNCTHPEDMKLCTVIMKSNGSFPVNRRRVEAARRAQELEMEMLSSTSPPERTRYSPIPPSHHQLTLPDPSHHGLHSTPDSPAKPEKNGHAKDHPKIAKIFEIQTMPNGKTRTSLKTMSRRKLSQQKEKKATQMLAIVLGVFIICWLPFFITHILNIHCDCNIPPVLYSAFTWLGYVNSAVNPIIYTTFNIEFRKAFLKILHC

Take `COc1cc(C(=S)N2CCOCC2)ccc1O`: the Potency entry in assay [1], in assay [2], in [3], in [4], in [5] and in assay [6] was “inactive” each time. Besides, the Potency result in [7], in assay [8], in [9], in [10], in assay [11] and in assay [12] was “inactive” throughout. In addition, the Potency entry in assay [13], in assay [14], in [15], in [16] and in assay [17] was “inactive” each time.
Turning to `NC(=O)c1ccc([N+](=O)[O-])cc1`, the Potency result in [1], in assay [2], in assay [3], in [4], in assay [5] and in assay [6] was “inactive” each time. In addition, the Potency entry in assay [7], in assay [8], in assay [9], in [10], in assay [11] and in assay [12] was “inactive” each time. In addition, the Potency result in assay [13], in assay [14], in assay [15], in assay [18], in assay [19] and in assay [17] was “inactive” throughout.
Take `O=S(=O)(O)CCCN1CCOCC1`: the Potency entry in assay [1], in assay [2], in assay [3], in assay [4], in assay [5] and in assay [6] was “inactive” in each case. Also, the Potency result in assay [7], in assay [8], in assay [9], in assay [10], in [11] and in assay [12] was “inactive” each time. Moreover, the Potency entry in assay [13], in [14], in assay [15], in assay [18], in [16] and in assay [19] was “inactive” each time. Further, the Potency result in assay [17] was “inactive”.
As for `NCCO`, the Potency result in assay [1], in [3], in assay [4], in assay [5], in assay [6] and in assay [7] was “inactive” each time. Besides, the Potency entry in [8], in assay [9], in assay [10], in assay [11], in [13] and in assay [14] was “inactive” each time. Further, the Potency result in assay [15], in [18], in [19] and in [17] was “inactive” each time. Further, the Potency result in [2] is “inactive and 27.3 µM (active)”; in assay [12], 18.8 µM (active).
For `CCOC(=O)[C@H](CCc1ccccc1)N[C@@H](C)C(=O)N1Cc2ccccc2C[C@H]1C(=O)O`, the Potency entry in assay [1], in [2], in assay [3], in [4], in [5] and in assay [6] was “inactive” throughout. For the same compound, the Potency entry in assay [7], in assay [8], in [9], in [14], in assay [15] and in assay [18] was “inactive” each time. For the same compound, the Potency entry in [16], in [19] and in assay [17] was “inactive” in each case.
As to `C=COCCCC`, the Potency result in assay [1], in assay [2], in assay [3], in assay [4], in assay [5] and in assay [6] was “inactive” in each case. Also, the Potency result in [7], in assay [8], in assay [9], in assay [10], in [11] and in [12] was “inactive” each time. Also, the Potency result in assay [13], in assay [14], in assay [15], in [16], in assay [19] and in assay [17] was “inactive” throughout.
For the compound `NC(=S)N/N=C/c1cccnc1`, the Potency entry in [1], in assay [2], in assay [3], in assay [4], in assay [5] and in [6] was “inactive” in each case. Moreover, the Potency entry in [7], in [8], in assay [9], in assay [10], in assay [11] and in assay [13] was “inactive” each time. For the same compound, the Potency result in [14], in [18], in assay [19] and in assay [17] was “inactive” throughout.
